Results taken from PubChem BioAssay AID463173 (ICCB-Longwood Screening Facility, Harvard Medical School, 2010).
Among all 52,000 compounds or so, about 1,700 (3.3%) were called active. This is one part of a sample in which actives are shown more often than they occur. Values without a mark were called inactive. Rule as the data show it: active = survival mostly below about 52% (no sharp cut-off); inactive = mostly above about 56%.

These molecules were tested on Wild type (assay: S. aureus survival, RN4220 and DeltatarO strains – OD600, teichoic acid synthesis inhibitors, primary screen (AID 463173)). Settings: S. aureus RN4220 wild type/DeltatarO growth, OD600, 18 h, hits give low values, screened at 18.75 µg/mL (by protocol).

COc1ccc(CNC(=O)c2cc3cc4ccc(C)cc4nc3o2)cc1 was tested. Which survival did it give?
The survival was 88%.

For Cc1cc(C)cc(NC(=O)Cn2c(-c3cncs3)nc3ccccc32)c1, which survival is on record?
The survival was 63%.

With COc1ccc(C2=NS(=O)(=O)N(C)C(C(=O)Nc3cc(C)ccc3O)=C2)cc1OC as the molecule, how does the survival read?
Its survival is 69%.

For CCCn1c(NCc2ccc(N(CC)CC)cc2)nc2ccccc21, which survival is on record?
Its survival is 0% (active).

How did the survival turn out when CC(C)N(Cc1ccccc1)C(=O)CN1C(=O)CSc2ccc(S(=O)(=O)N3CCCC3)cc21 was run?
The survival was 100%.

With CCOC(=O)c1cccc(NC(=O)C(C)n2c(C)c3cnn(-c4ccccc4)c(=O)c3c2C)c1 (centres undefined) as the molecule, how does the survival read?
Its survival is 128%.

O=C(CSc1ncc2c(n1)-c1ccccc1N(Cc1ccccc1)S2(=O)=O)Nc1ccccc1 was tested. Which survival did it give?
The survival was -6% (active).

With CCCNC(=O)c1ccc2c(c1)ncn2-c1ccc(C)cc1C as the molecule, how does the survival read?
Its survival is 59%.

How did the survival turn out when FC(F)(F)c1cccc(N2CCN(c3nc4ccccc4n4cnnc34)CC2)c1 was run?
Its survival is 2% (active).

Cc1cn(C)c(CC(=O)Nc2ccc(F)cc2Cl)c1C(=O)O was tested. Which survival did it give?
Its survival is 76%.

How did the survival turn out when Cc1ccccc1CNS(=O)(=O)c1csc(C(N)=O)c1 was run?
Its survival is 128%.

Which survival does the source give for O=C(CN1CCC(NC(=O)C2CCCCC2)CC1)Nc1cccc(F)c1 here?
Its survival is 111%.

How did the survival turn out when Cc1ccc(C(=O)Nc2ccccc2)cc1S(=O)(=O)Nc1ccccc1 was run?
The survival was 70%.

For COc1ccc(-n2ccnc2SCC(=O)Nc2ccc(F)cc2F)cc1, which survival is on record?
The survival was 143%.

How did the survival turn out when COc1ccc(-c2nc(CSCC(=O)N3CCN(c4ccc(OC)cc4)CC3)c(C)o2)cc1 was run?
Its survival is 81%.

How did the survival turn out when CCOC(=O)CSc1nc2c(sc3ccccc32)c(=O)n1CCc1ccccc1 was run?
Its survival is 75%.

With Cc1cccc(Cn2c(CNC(=O)c3ccccc3)nc3ccccc32)c1 as the molecule, how does the survival read?
The survival was 84%.

For COc1ccc(Cl)cc1NC(=O)Cn1nc(C(F)(F)F)c2c1CCCC2, which survival is on record?
Its survival is 9% (active).

With Cc1cc(C)n(-c2nc3ccccc3nc2Nc2ccc(N(C)C)cc2)n1 as the molecule, how does the survival read?
The survival was 2% (active).

Which survival does the source give for Cc1ccc(NC(=O)Cn2nc(C(F)(F)F)c3c2CCC3)cc1C here?
The survival was 81%.

With CCOC(=O)c1cnc2c(ccc3ccccc32)c1Nc1ccc(OCC)cc1 as the molecule, how does the survival read?
Its survival is -2% (active).

For Cc1ccc2c(c1)c1c3n2CCN(C(=O)c2ccc(C(F)(F)F)cc2)C3CCC1 (centres undefined), which survival is on record?
Its survival is 49%.

COc1ccc(N(C(=O)COc2ccc(Br)cc2)S(=O)(=O)c2ccc(C)cc2)cc1 was tested. Which survival did it give?
Its survival is 87%.

For CCOC(=O)c1cc(-c2ccccc2)n(-c2cccc(C(=O)Nc3ccc(OC)cc3)c2)c1C, which survival is on record?
Its survival is 77%.

COc1cc(OC)c(OC)cc1CN1CCc2nc(N3CCN(C)CC3)ncc2C1 was tested. Which survival did it give?
The survival was 82%.

CCN(CCCNC(=O)CN1N=C(c2ccccc2)CCC1=O)c1ccccc1 was tested. Which survival did it give?
The survival was -6% (active).

How did the survival turn out when Cc1oc(-c2cccc(Cl)c2)nc1CN1CCCC(C(=O)NCCc2ccc(Cl)cc2)C1 (centres undefined) was run?
Its survival is -2% (active).

How did the survival turn out when COC(=O)c1c(NC(=O)COc2c(C)cccc2C)sc2c1CCCC2 was run?
Its survival is 6% (active).

For COc1cccc(C(=O)Nc2nc(-c3nnn(-c4cccc(Cl)c4C)c3C)ns2)c1, which survival is on record?
Its survival is -6% (active).

How did the survival turn out when COc1ccccc1CCNC(=O)Cn1ccc2cc(S(=O)(=O)N3CCCCC3)ccc21 was run?
The survival was 87%.

With COc1ccc(-c2[nH]c(-c3ccccc3)nc2SCC(=O)NC2CCCC2)cc1 as the molecule, how does the survival read?
Its survival is 80%.

How did the survival turn out when Cc1ccc(NC(=O)CCNS(=O)(=O)c2ccc3c(c2)CCCC(=O)N3)cc1 was run?
Its survival is 73%.

CCOc1ccc(CNC(=O)c2[nH]c3ccccc3c2Sc2ccc(C)cc2)cc1 was tested. Which survival did it give?
Its survival is 120%.

For COC(=O)C1CCN(S(=O)(=O)c2ccc(OC)cc2)CC1, which survival is on record?
Its survival is 102%.

Fc1ccc(Nc2ncnc3c2nc2n3CCCCC2)c(F)c1 was tested. Which survival did it give?
Its survival is 14% (active).

CCOc1ccc(S(=O)(=O)n2nc(C)c(S(=O)(=O)N3CCCCC3)c2C)cc1 was tested. Which survival did it give?
Its survival is 67%.

How did the survival turn out when Cc1ccc(CSc2ccc3nnc(CCNS(=O)(=O)c4ccc(C)cc4)n3n2)cc1 was run?
Its survival is 82%.

With CCOc1ccc(S(=O)(=O)N(CC(=O)NCc2ccccc2OC)c2ccccc2)cc1 as the molecule, how does the survival read?
Its survival is 58%.

Which survival does the source give for Cc1ccc2c(c1)NC(=O)C(CC(=O)Nc1cc(Cl)ccc1C)O2 (centres undefined) here?
Its survival is 77%.

For Cc1ccc(N2CCN(C(=O)c3cn(C)c4ccc(S(=O)(=O)N5CCCC5)cc4c3=O)CC2C)cc1 (centres undefined), which survival is on record?
The survival was 134%.

O=C1CC(c2nc3ccccc3n2CCCOc2ccccc2)CN1c1ccc(F)cc1 (centres undefined) was tested. Which survival did it give?
The survival was 107%.

How did the survival turn out when O=C(COCc1cc(-c2cccs2)on1)N1CCN(c2ccccc2)CC1 was run?
Its survival is 68%.

Which survival does the source give for Cc1cccc(C(=O)Nc2nnc(S(=O)(=O)N3c4ccccc4CC3C)s2)c1 (centres undefined) here?
Its survival is 21%.

How did the survival turn out when CCOC(=O)c1ccc(Nc2nc3nonc3nc2NCc2ccco2)cc1 was run?
The survival was 35%.

For CCCN(CCC)CCCNC(=O)C1CCC(CNS(=O)(=O)c2ccc(NC(C)=O)cc2)CC1 (centres undefined), which survival is on record?
The survival was 66%.

COc1cccc(Cc2nc3ccccc3nc2SCC(=O)Nc2cccc(C)c2)c1 was tested. Which survival did it give?
The survival was 128%.

How did the survival turn out when COc1ccc(-n2ncc3c(NC4CCCC4)ncnc32)cc1 was run?
The survival was 129%.

How did the survival turn out when COc1cc(Cn2c(=O)oc3ccc(C)cc32)ccc1OCCC(C)C was run?
The survival was -7% (active).

For CCCC12CN3CC(CCC)(CN(C1)C3c1ccc(OC(C)C)cc1)C2=O (centres undefined), which survival is on record?
The survival was 39%.

For CCOC(=O)CNc1ncnc2c1nnn2C, which survival is on record?
The survival was 22%.

How did the survival turn out when O=C(Nc1ccc(O)c(-c2nc3ccccc3o2)c1)c1ccc(Br)cc1 was run?
The survival was 88%.

Cc1cccc(-n2ccnc2SCC(=O)Nc2ccc(F)cc2F)c1C was tested. Which survival did it give?
The survival was 71%.

Which survival does the source give for O=C(NCC1COc2ccccc2O1)c1cn(Cc2ccc(F)cc2)nn1 (centres undefined) here?
The survival was 107%.

CCOc1ccc(-c2cc3c(=O)n(CC(=O)Nc4cc(F)ccc4C)ccn3n2)cc1 was tested. Which survival did it give?
Its survival is 68%.

With CNS(=O)(=O)c1cn(CC(=O)N2CCN(c3cc(C)ccc3C)CC2)cc1S(=O)(=O)NC as the molecule, how does the survival read?
Its survival is 83%.

With COc1cccc(CNC(=O)Cc2c(C(=O)O)c(C)cn2C)c1 as the molecule, how does the survival read?
The survival was 0% (active).

Cn1cc(CN(C(=O)Nc2ccc(Cl)c(Cl)c2)C2CCCCC2)c2ccccc21 was tested. Which survival did it give?
The survival was 60%.

COc1ccccc1-c1nnc(SCC(=O)OC(C)C)n1-c1ccccc1 was tested. Which survival did it give?
The survival was 115%.

For Cc1ccc(-c2cc(C(=O)Nc3c(C(=O)c4ccc(C)c(F)c4)oc4ccccc34)no2)cc1, which survival is on record?
Its survival is 93%.

CCCNC(=O)C1CCC(Cn2c(=O)c3sccc3n(CC(=O)NCc3cccc(OC)c3OC)c2=O)CC1 (centres undefined) was tested. Which survival did it give?
The survival was 133%.

For CC1CCCN(C(=O)c2cc3c(Cl)nc4ccccc4c3s2)C1 (centres undefined), which survival is on record?
The survival was -2% (active).

How did the survival turn out when CC1CCCCN1CCCNC(=O)c1cc(Sc2ccc(Cl)cc2)nc2ccccc12 (centres undefined) was run?
The survival was 78%.

With CC(C)c1ccc(C2=CC(c3cccc(Cl)c3)n3ncnc3N2)cc1 (centres undefined) as the molecule, how does the survival read?
Its survival is -3% (active).

How did the survival turn out when COc1ccc(-n2c(SCC(=O)NCc3ccco3)nc3c([nH]c4ccccc43)c2=O)cc1 was run?
The survival was 75%.

Which survival does the source give for CCCc1nn2c(=O)cc(COC(=O)c3ccccc3NC(=O)c3ccc(OCC)cc3)nc2s1 here?
The survival was 22%.

Which survival does the source give for C/C=C/C(=O)Nc1ccc(Cl)c(Cl)c1 here?
The survival was 108%.

Which survival does the source give for Cc1ccccc1NC(=O)c1ccc(NC(=O)N2CCSc3ncccc32)cc1 here?
Its survival is -4% (active).

How did the survival turn out when CNC(=O)C1CCC(Cn2c(=O)c3sccc3n(CC(=O)NCc3ccc(F)cc3)c2=O)CC1 (centres undefined) was run?
The survival was 45%.

How did the survival turn out when COc1ccccc1CNC(=O)c1cnc2sc(N3CCOCC3)nn2c1=O was run?
Its survival is 153%.

Which survival does the source give for CCCCN(CC)C(=O)CSc1nc2n[nH]c(C)c2c(=N)n1-c1cccc(OC)c1 here?
The survival was 120%.

For COc1ccc(NC(=O)NC2COc3ccccc3C2)c(OC)c1 (centres undefined), which survival is on record?
Its survival is 88%.

For O=C(NC1CC(=O)N(c2ccc(F)cc2)C1)c1ccc(S(=O)(=O)N2CCCCC2)cc1 (centres undefined), which survival is on record?
The survival was 83%.

For Cc1ccc(NC(=O)C2CCCN2S(=O)(=O)c2ccc3c(c2)CCCC(=O)N3)cc1Cl (centres undefined), which survival is on record?
Its survival is 113%.

For O=C(NC1CCCCC1)c1ccc(CSc2nc3cccnc3n2Cc2ccc(F)cc2)cc1, which survival is on record?
The survival was 19%.

For Cc1cc(C)cc(Nc2nnc(-n3nc(C)cc3C)c3ccccc23)c1, which survival is on record?
Its survival is 86%.

For COCCNC(=O)CSc1c2c(nc3cc(Cl)ccc13)CCCC2, which survival is on record?
Its survival is 71%.

With CCOC(=O)CSc1nc2cc3c(cc2c(=O)n1CCCCCC(=O)NCc1ccc(OC)cc1)OCO3 as the molecule, how does the survival read?
Its survival is 71%.

How did the survival turn out when COc1cccc(CCNC(=O)c2cnc3sc(N4CCCCCC4)nn3c2=O)c1 was run?
The survival was 80%.

With CCOc1cc(C(=O)N2CCn3c4c(c5cc(C)ccc53)CCCC42)cc(OCC)c1OCC (centres undefined) as the molecule, how does the survival read?
Its survival is 67%.

How did the survival turn out when Cc1ccc(-n2nc(C)c3c(C)cc(=O)n(CC(=O)NC(C)c4ccccc4)c32)cc1 (centres undefined) was run?
The survival was 143%.

For CCOc1ccc(NS(=O)(=O)c2ccc3[nH]cc(C(=O)NCc4ccccc4)c(=O)c3c2)cc1, which survival is on record?
Its survival is 74%.

For Cc1cc(C)cc(NC(=O)CSc2nccn2-c2ccccc2)c1, which survival is on record?
Its survival is 135%.

For CCCSc1nnc2c(n1)OC(c1ccc(Br)s1)Nc1ccccc1-2 (centres undefined), which survival is on record?
The survival was 88%.

With Cc1cccc(-c2nc(CCNC(=O)COc3ccccc3)cs2)c1 as the molecule, how does the survival read?
Its survival is 73%.

How did the survival turn out when CCS(=O)(=O)c1ncc(Cl)c(C(=O)Nc2ccc(S(=O)(=O)N(C)c3ccccc3)cc2)n1 was run?
Its survival is 8% (active).

Which survival does the source give for O=C(CCCCn1c(=O)c2ccccc2n(Cc2cccc(Cl)c2)c1=O)NCc1ccc2c(c1)OCO2 here?
The survival was 98%.

With CCOC(=O)c1ccc(CSc2nnc3cc(C)c4ccccc4n23)cc1 as the molecule, how does the survival read?
The survival was 108%.

COC(=O)c1ccccc1NC(=O)c1cc(-c2ccc(Cl)cc2)on1 was tested. Which survival did it give?
The survival was 71%.

With CCOC(=O)c1c(C)n(-c2ccccc2)c2ccc(OC(=O)c3cccc(Cl)c3)cc12 as the molecule, how does the survival read?
The survival was 78%.

With COc1ccccc1NC(=O)c1cnc(SCC(=O)N2CCOCC2)n(C)c1=O as the molecule, how does the survival read?
Its survival is 77%.

How did the survival turn out when Cc1ccc(C)c(N2CCN(C(c3ccccc3)c3nnc(-c4ccccc4)o3)CC2)c1 (centres undefined) was run?
The survival was 1% (active).

CCCN1CCN(CC2=C(C(=O)OCC)C(c3ccc(OC(C)C)cc3)NC(=O)N2)CC1 (centres undefined) was tested. Which survival did it give?
Its survival is 72%.

How did the survival turn out when Cc1ccc(Cn2c(=O)n(Cc3ccccc3Cl)c(=O)c3ccccc32)cc1 was run?
The survival was 56%.

O=C(NCCc1nc2ccccc2n1CCCOc1ccc(Cl)cc1)C1CCCCC1 was tested. Which survival did it give?
The survival was 10% (active).
